# PubChem BioAssay AID651821 (The Scripps Research Institute Molecular Screening Center, 2012)
# In all, about 370,000 compounds went through this assay and about 4,700 (1.3%) were called active.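 Rule for the calls: active = inhibition above the plate cutoff, the mean of all test compounds on that plate plus 3 SD (cut at about 35% in these data); inactive = the rest.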 This excerpt belongs to a sample that is enriched for actives.
# Experiment: small molecules binding CAG repeat RNA – biochemical, fluorescence, primary screen (AID 651821);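 note: 0% = DMSO alone and 100% = 100 µM mitoxantrone as full dye displacement; higher means more dye released from RNA so lower well fluorescence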
# Settings: r(CAG) RNA repeat, TO-PRO-1 dye displacement fluorescence; at 3 µM; hits give high values
row,Structure (SMILES),inhibition
1,O=C(/C=C/c1cc2c(cc1Br)OCO2)NCc1ccc(Cl)cc1,0.75% (inactive)
2,CCOc1ccc(C(=O)Nc2cccc(SC)c2)cc1,-4.59% (inactive)
3,C/C(CC(=O)Nc1cccc(C(F)(F)F)c1)=N\NC(=O)C(=O)NCC(C)C,-2.81% (inactive)
4,O=C(N/N=C/c1cc([N+](=O)[O-])ccc1O)/C(=C\c1cccs1)NC(=O)c1ccccc1,32.3% (inactive)
5,COCCNC(=S)Nc1cc(S(=O)(=O)N2CCOCC2)ccc1N1CCCCC1,1.62% (inactive)
6,O=C(COC(=O)c1cc([N+](=O)[O-])ccc1NCc1ccccc1)NC1CCCCC1,-1.88% (inactive)
7,COC(=O)c1sc(-c2ccc(C(C)(C)C)cc2)cc1NC(=O)/C=C/C(=O)O,36.6% (active)
8,Nc1[nH]c(C(=O)c2ccc(Br)cc2)c(-c2ccc3c(c2)OCO3)c1C(=O)NCCc1c[nH]c2ccccc12,14.8% (inactive)
9,CC(c1c[nH]c2ccccc12)c1c(-c2ccccc2)n(C)c2ccccc12 (centres undefined),8.54% (inactive)
10,Cc1ccc(CSc2nc3[nH]ncc3c(=O)[nH]2)cc1,-3.55% (inactive)
11,COC(=O)[C@]12C[C@H](CC(=O)N3CCOCC3)C(=O)N(Cc3ccc(Cl)cc3Cl)C1=C[C@H](COCc1ccccc1)O[C@@H]2C,4.28% (inactive)
12,CC1(Cc2cccc(C#N)c2)C(=O)Nc2ccc(-c3cccc(C(F)(F)F)c3)cc21 (centres undefined),2.77% (inactive)
13,COc1cccc(CNC(=O)[C@H]2CCCN2C(=O)[C@H]2CCCN2C(=O)C2CCCCC2)c1,1.57% (inactive)
14,O=C(NCCOc1ccccc1F)Nc1ccc(Br)cc1,5.19% (inactive)
15,O=C(CSCc1ccc([N+](=O)[O-])cc1)Nc1cccc(C(=O)Nc2ccccc2C(=O)O)c1,67.2% (active)
16,Cn1cc(S(=O)(=O)Nc2ccc(Cl)cc2Cl)c(=O)n(C)c1=O,1.76% (inactive)
17,Cc1ccc(S(=O)(=O)N(Cc2ccccc2)c2ccccn2)cc1[N+](=O)[O-],-3.84% (inactive)
18,Brc1ccc(COCCc2cn(Cc3ccccc3)c3ccccc23)cc1,3.73% (inactive)
19,O=C(Nc1ccc(S(=O)(=O)Nc2nccs2)cc1)c1cc(-c2ccncc2)nc2ccccc12,47.9% (active)
20,CC(CC(=O)N1CCN(c2ccccc2)CC1)S(=O)(=O)c1ccc2c(c1)NC(=O)CS2 (centres undefined),-1.08% (inactive)
21,COc1ccc(-c2ccccc2C2Cc3nnccc3CN2C(=O)Nc2ccccc2)cc1 (centres undefined),8.81% (inactive)

row,Structure (SMILES),inhibition
1,CCC(C)C(N=C1NS(=O)(=O)c2ccccc21)C(=O)N1CCC(C)CC1 (centres undefined),-5.03% (inactive)
2,O=C(NCc1ccccc1)[C@H]1CCCN1C(=O)[C@H]1CCCN1C(=O)N1CCOCC1,-0.04% (inactive)
3,COc1ccc(N2CCN(CCNS(=O)(=O)c3ccc(Cl)s3)CC2)cc1,-0.11% (inactive)
4,CSCCC1NC2(C(=O)Nc3ccc(Cl)cc32)[C@@H]2C(=O)N(C3CCCC3)C(=O)[C@H]12 (some centres undefined),-2.44% (inactive)
5,C/C(=N\NC(=O)c1ccc(NS(=O)(=O)c2cccs2)cc1)c1ccc2ccccc2c1,19.2% (inactive)
6,COc1cccc(CNC(=O)[C@H]2CCCN2C(=O)[C@H]2CCCN2C(=O)c2cc(F)cc(F)c2)c1,-1.44% (inactive)
7,COc1ccc(Cn2ccc3ccc(-c4ccc5ccn(Cc6ccccc6C)c5c4)cc32)cc1,15.1% (inactive)
8,Cc1cccc(NC(=O)C[C@H]2CC[C@H]3[C@@H](COc4ccc(NC(=O)Nc5ccccc5)cc4C(=O)N3C)O2)c1,10.2% (inactive)
9,COC(=O)c1sccc1NS(=O)(=O)c1ccc(F)cc1F,1.91% (inactive)
10,COC(=O)[C@]12C[C@H](CC(=O)NCc3ccccc3)C(=O)N(CCC3=CCCCC3)C1=C[C@H](C(C)(C)C)O[C@@H]2C,1.7% (inactive)
11,O=C(Nc1ccc(S(=O)(=O)N2CCOCC2)cc1)c1ccc2ncsc2c1,5.29% (inactive)
12,Cc1ccc(NC(=O)CSc2nn3c(=O)c(C)nnc3s2)cc1Cl,2.36% (inactive)
13,Cc1ccnc(NS(=O)(=O)c2ccc(NC(=O)c3oc4ccc(F)cc4c3C)cc2)n1,33.3% (inactive)
14,Cc1ccc(-c2nn(-c3ccccc3)cc2/C=C2\SC(=S)N(CCCCCC(=O)O)C2=O)o1,48.8% (active)
15,O=C(Nc1cc(S(=O)(=O)Nc2ccc(Cl)cc2)ccc1O)c1ccc(F)cc1F,22.4% (inactive)
16,COC(=O)[C@H](CC(C)C)NS(=O)(=O)c1c(F)cccc1F,0.25% (inactive)
17,O=C(NC1CCCCC1)C(c1cc2ccccc2o1)n1c(=O)c(-c2ccco2)nc2ccccc21 (centres undefined),24.4% (inactive)
18,c1ccc(CN=C2Nc3ccccc3CS2)nc1,-3.75% (inactive)
19,CCc1nnc(NS(=O)(=O)c2ccc(NC(=S)NC(=O)/C=C/c3cccs3)cc2)s1,83.9% (active)
20,O=C(CCl)NC1CCCCN(Cc2cccc(C(F)(F)F)c2)C1=O (centres undefined),1.48% (inactive)
21,CCCCCC(O)c1cccc(OCc2ccc3ccccc3n2)c1 (centres undefined),1.42% (inactive)

row,Structure (SMILES),inhibition
1,COC(=O)[C@]12C[C@H](CC(=O)NCc3cccc(C(F)(F)F)c3)C(=O)N(Cc3ccc4c(c3)OCO4)C1=C[C@H](COCc1ccccc1)O[C@@H]2C,7.43% (inactive)
2,COc1cc(OC)c(S(=O)(=O)Nc2ccccc2C(=O)O)cc1S(=O)(=O)Nc1ccccc1C(=O)O,63.4% (active)
3,O=C(CSc1nnc(-c2cccs2)n1Cc1ccco1)c1ccc2c(c1)OCO2,2.71% (inactive)
4,CC1CCN(S(=O)(=O)c2nnc(NC(=O)COc3ccccc3F)s2)CC1,8.39% (inactive)
5,Cc1ccc(Cn2cc(CN3[C@@H](CC(C)C)COc4ccc(Cl)cc4S3(=O)=O)nn2)cc1,2.98% (inactive)
6,COC(=O)C1CN(CCc2ccccc2)CCS(=O)(=O)N1Cc1ccc(F)cc1 (centres undefined),5.69% (inactive)
7,O=C(Cc1ccccc1)Nc1ccc(C(=O)Nc2ccccc2C(=O)O)cc1,50.2% (active)
8,COC(=O)C(C(=O)OC)c1ccccc1NS(=O)(=O)c1cccc2ccccc12,6.69% (inactive)
9,O=C1c2cccc3cc(Br)cc(c23)C(=O)N1Nc1ccccc1,36.1% (active)
10,CSC1=NN(c2ccccc2)CN(c2ccccc2)N1C,0.22% (inactive)
11,CC(=O)Oc1ccc(N(C(C)=O)S(=O)(=O)c2ccc3ccccc3c2)cc1Br,2.18% (inactive)
12,COc1ccc(-c2cc3ccc(OCc4nn[nH]n4)cc3oc2=O)cc1,44.7% (active)
13,CCCCCN1CCCCC(NC(=O)C(C)CCC)C1=O (centres undefined),-0.91% (inactive)
14,NC(c1ccccc1)c1csc(NC(=O)Nc2cccc(C(F)(F)F)c2)n1 (centres undefined),42.2% (active)
15,O=C1Oc2ccccc2C(=O)/C1=C/c1ccccc1O,51% (active)
16,CC(C)CNS(=O)(=O)CC1NCCc2ccccc21 (centres undefined),5.19% (inactive)
17,O=C(CSc1nc2c(c(=O)[nH]1)CCCC2)N1CCCCC1,3.54% (inactive)
18,CCOC(=O)Cc1csc(SCC(=O)NC(C)C23CC4CC(CC(C4)C2)C3)n1 (centres undefined),-11.4% (inactive)
19,CC(=O)O[C@@]1(C(C)=O)CCC2[C@H]3C=C(C)C4=CC(=O)CC[C@@]4(C)C3CC[C@]21C (some centres undefined),1.96% (inactive)
20,O=C(CSc1nnc(COc2ccccc2)n1-c1ccc(Cl)cc1)Nc1ccc2c(c1)OCO2,5.42% (inactive)
21,COc1ccc(OC)c(NC(=O)CSc2nc(-c3ccccc3)cc(=O)[nH]2)c1,37.5% (active)

row,Structure (SMILES),inhibition
1,O=[N+]([O-])c1ccc(NS(=O)(=O)c2ccccc2)c(Cl)c1,6.07% (inactive)
2,CC(C)[C@H](NC(=O)OCc1ccccc1)C(=O)OCc1ccccc1,-7.02% (inactive)
3,COC(=O)Nc1nc2ccc(C(=O)C3CC3)cc2[nH]1,4.25% (inactive)
4,CCCCCCCCNS(=O)(=O)/C=C/c1cc(C)ccc1CNC(=O)OC(C)(C)C,5.11% (inactive)
5,O=C(Nc1nonc1-c1ccc(Cl)cc1)c1ccco1,-0.35% (inactive)
6,Cc1cc(NS(=O)(=O)c2ccc(NC(=O)c3cccc(OC(F)F)c3)cc2)nc(C)n1,4.48% (inactive)
7,Cc1cc(=O)oc2c3c(cc(OCC(=O)N[C@H](C(=O)O)c4ccccc4)c12)OC(C)(C)CC3,33.1% (inactive)
8,O=[N+]([O-])c1cc(Br)c(O)c(/C=N/Nc2nc3ccccc3s2)c1,64.1% (active)
9,COC(=O)c1c(NC(=O)CSc2nncs2)sc2c1CCCCC2,0.27% (inactive)
10,O=C(NNC(=S)NCCCN1CCOCC1)c1ccncc1,-0.42% (inactive)
11,COc1cccc(CNC(=O)C2CCCN(c3nc4ccccc4o3)C2)c1OC (centres undefined),4.36% (inactive)
12,CCCCCCc1cc2cc(-c3nnc(-c4cccc(OC)c4)o3)c(=O)oc2cc1O,0.83% (inactive)
13,C=C(C)C#CC(Cc1ccccc1)N(CC1CC1)/C(N)=N/C(=O)OCc1ccccc1 (centres undefined),0.56% (inactive)
14,COc1cccc(N2CCN(CC(=O)N(C)Cc3ccc(F)cc3)CC2)c1,-1.77% (inactive)
15,O=C(Nc1nnc(-c2ccccc2F)s1)c1ccccc1F,0.79% (inactive)
16,Cn1c(=O)c2ccccc2n(CC(=O)Nc2ccc3c(c2)OCCO3)c1=O,-1.32% (inactive)
17,COc1cc(/C=C/C(=O)OCC(=O)Nc2cccc(Oc3ccccc3)c2)ccc1O,15.1% (inactive)
18,CSc1ccc(Oc2cccc3c2S(=O)(=O)N([C@H](C)c2ccccc2)C[C@@H](COCc2ccccc2)O3)cc1C,5.63% (inactive)
19,Cc1cc(OCCCC(=O)Nc2cc(S(=O)(=O)N3CCOCC3)ccc2N2CCOCC2)ccc1Cl,2.46% (inactive)
20,COc1ccc2c(C(C)c3ccc(N)cc3)cn(C)c2c1 (centres undefined),5.87% (inactive)
21,O=C(NNC(=S)NC(=O)c1cn(-c2ccccc2)nc1-c1ccccc1)c1ccncc1,42.5% (active)
